This is a sample that favours compounds with a hit; in the whole collection about 5.6% have one here.
Cardio protect = cardioprotection against H2O2-induced cell death, primary screen, uHTS, H9c2 cells, ATPLite luminescence; AID 588492, 2011; 360,000 tested, 0.63% active; protection from H2O2 cell death, % at 20 µM; H9c2 cardiomyocytes, H2O2 injury protection, 2 h;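 active = compounds giving at least 50% protection of heart cells from peroxide-induced death in the single-dose screen, raw or plate-pattern-corrected value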
PHOSPHO1 inh = PubChem AID 1565. inhibition, % at 13.3 µM. recombinant PHOSPHO1, absorbance phosphatase assay. 290,000 tested, 1.1% active; in the data active = inhibition above about 60%
Target sequence (Q8TCT1 whole entry, looked up): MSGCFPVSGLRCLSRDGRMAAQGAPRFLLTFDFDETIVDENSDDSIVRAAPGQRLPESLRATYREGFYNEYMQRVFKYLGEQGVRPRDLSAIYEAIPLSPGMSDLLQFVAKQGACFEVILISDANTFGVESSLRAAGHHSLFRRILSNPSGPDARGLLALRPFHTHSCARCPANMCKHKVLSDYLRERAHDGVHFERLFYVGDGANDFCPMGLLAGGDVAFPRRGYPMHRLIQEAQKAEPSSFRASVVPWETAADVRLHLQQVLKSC
PfG6PD inh = PfG6PD enzyme inhibitors, primary screen, biochemical, fluorescence intensity, uHTS; PfGluPho enzyme, NADPH resazurin-diaphorase fluorescence; inhibition, % at 20 µM; 350,000 tested, 0.78% active;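 active = inhibition reaching at least a set limit at 20 µM in the primary screen, cut at about 59% in these data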
ALR H2O2 inh = inhibitors of human ALR sulfhydryl oxidase, primary screen, biochemical, H2O2 detection, HRP-luminol luminescence, single point; purified ALR, DTT oxidation; inhibition, % (concentration not given with the values); 290,000 tested, 3.8% active; AID 485317, 2010;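 active = mean replicate inhibition above about 79%, with every replicate also reaching it, limit read from the data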
Target sequence (P55789 whole entry, looked up): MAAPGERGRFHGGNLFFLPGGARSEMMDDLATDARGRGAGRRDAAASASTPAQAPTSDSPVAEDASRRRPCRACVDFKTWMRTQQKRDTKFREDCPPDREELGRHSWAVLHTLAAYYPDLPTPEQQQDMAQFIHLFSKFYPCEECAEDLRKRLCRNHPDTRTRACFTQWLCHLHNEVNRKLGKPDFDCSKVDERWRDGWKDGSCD
M18AAP inhibitor = PfM18AAP inhibitors, malaria aminopeptidase, primary screen, biochemical, QFRET, recombinant enzyme; M18 aspartyl aminopeptidase (Plasmodium falciparum 3D7); H-Glu-NHMec fluorogenic cleavage; inhibition, % at 7.35 µM; 290,000 tested, 1.2% active; AID 1822, 2009;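 active = inhibition above the campaign mean inhibition over all tested compounds plus 3 SD, cut at about 28% in these data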
Each line names hits and unclear results; the compound was inactive in the other large screens.

COCCn1c(-c2cccc([N+](=O)[O-])c2)nc2c1c(=O)[nH]c(=O)n2Cc1ccccc1	ALR H2O2 inh 99
CN(C)c1cccc(-c2cc(Nc3ccc(C(C)(C)C)cc3)ncn2)c1	none (no result: PHOSPHO1 inh, PfG6PD inh, ALR H2O2 inh, M18AAP inhibitor)
CC(NC(=O)COC(=O)CCc1nc2ccccc2c(=O)[nH]1)c1ccccc1 (configuration not stated)	none
CC(C)CCn1c(SCc2ccc(Cl)cc2)nc2c1c(=O)[nH]c(=O)n2C	PHOSPHO1 inh 61
O=C(O)C12C[C@H]3C[C@@H](C1)CC(n1ncc(N4CCN(c5ccccc5)CC4)c(Cl)c1=O)(C3)C2	ALR H2O2 inh 98
CCN1CCN(C(c2cccc(OC)c2)c2sc3nc(C)nn3c2O)CC1 (configuration not stated)	none
CN(C(=O)Cn1nc(Cl)ccc1=O)C1CCCN(Cc2ccccc2F)C1 (configuration not stated)	none
S=c1[nH]nc(-c2ccncc2)n1/N=C/C=C/c1ccccc1	PHOSPHO1 inh 92.7, ALR H2O2 inh 92.4
O=C(NC1CCN(Cc2ccc(Cl)c(Cl)c2)CC1)c1ccccc1	none (no result: ALR H2O2 inh)
CC(C)(C)c1nn(-c2ccccc2)c2[nH]c(=O)c(C=O)cc12	Cardio protect 57 (no result: PHOSPHO1 inh)
COc1cccc(C(c2sc3nc(C)nn3c2O)N2CCc3ccccc3C2)c1 (configuration not stated)	PHOSPHO1 inh 74
COCCNc1nc(NCCCN2CCCC2=O)c2sccc2n1	none (no result: PHOSPHO1 inh, PfG6PD inh, ALR H2O2 inh, M18AAP inhibitor)
CCc1ccc2[nH]c(=O)c(C3C(C#N)=C(N)Oc4c3ccc3cccnc43)cc2c1 (configuration not stated)	Cardio protect 64, PHOSPHO1 inh 89
O=C(CSc1nnc2c3ccccc3c3ccccc3c2n1)Nc1ccccc1F	PHOSPHO1 inh 94
CN1C(=O)c2ccccc2CC12c1ccccc1C(=O)N2C (configuration not stated)	none (no result: PHOSPHO1 inh, ALR H2O2 inh, M18AAP inhibitor)
COC(=O)C1C(O)=C(C(C)=Nc2cccc3ccccc23)C(=O)CC1(C)C (configuration not stated)	none
O=C(CSc1ncnc2ccccc12)Nc1cccc(S(=O)(=O)N2CCOCC2)c1	ALR H2O2 inh 98
CSC(=O)CC(=O)NC(=O)c1ccccc1	ALR H2O2 inh 97
CCOC(=O)c1ccccc1NC(=O)CSc1ccc(-c2ccccn2)nn1	Cardio protect 57.1
N#CCC(=O)Nc1ncc(Cc2ccccc2Cl)s1	none
O=C(O)Cc1sc(NC2CCCCC2)nc1-c1ccc(Cl)cc1	none
COc1ccccc1NC(=S)NNC(=O)c1cc(C)nn1C	PHOSPHO1 inh 67, ALR H2O2 inh inconclusive
Cc1ccc(CNC(=O)/C(C#N)=C\c2ccc(N(C)C)cc2)cc1	ALR H2O2 inh 98 (no result: Cardio protect, PfG6PD inh)
CCCCCCN1C[C@H](n2cc(C3CC3)nn2)[C@@H](O)C[C@@H]1c1ccc(OC)cc1	none (no result: PHOSPHO1 inh, ALR H2O2 inh, M18AAP inhibitor)
CCOC(=O)C(=CNc1cc(C(F)(F)F)ccc1N1CCOCC1)C(=O)OCC	none
CCN(CC)c1ccc(NC(=O)C2CCCN(S(=O)(=O)c3cccnc3)C2)c(C)c1 (configuration not stated)	ALR H2O2 inh 98.8, M18AAP inhibitor 28.4
O=C(COc1ccc2ccccc2c1)Nc1ccccc1C(=O)O	none
OCCN(CCO)CC(O)CN1c2ccccc2Sc2ccccc21 (configuration not stated)	ALR H2O2 inh 98.7
O=C(N/N=C\c1ccccn1)c1cccc(C(=O)N/N=C\c2ccccn2)n1	Cardio protect 54 (no result: PHOSPHO1 inh, M18AAP inhibitor)
CC1=C(C(=O)NC2CC(C)(C)Cc3c2cnn3-c2cccc(F)c2)OCCO1 (configuration not stated)	ALR H2O2 inh 97
Cc1ccc(NC(=O)C/C(N)=N/O)cc1C	PHOSPHO1 inh 69
Cc1nc2sc(C(=O)c3ccccc3)c(N)c2c(C)c1C	none
COc1ccc(N2CCN(C(=O)CN(Cc3ccccc3)S(C)(=O)=O)CC2)cc1	ALR H2O2 inh 86
CCN(c1ccc(OC)cc1)S(=O)(=O)c1nnc(NC(=O)COc2ccccc2)s1	none
O=C(O)CC12C[C@H]3C[C@@H](C1)CC(n1ncc(N4CCN(c5ccccc5)CC4)c(Cl)c1=O)(C3)C2	ALR H2O2 inh 98
CC(=O)Oc1ccc(N2C(=O)c3cccc4c([N+](=O)[O-])ccc(c34)C2=O)cc1	none
O=C(c1ccccn1)N1CCCC(N2CCN(c3ccccc3)CC2)C1 (configuration not stated)	none
C=CCn1c(-c2cc(OC)c(OC)c(OC)c2)n[nH]c1=S	none
CC1(C(=O)NC2CCCCCC2)CCN1C(=O)C1(c2ccccc2)CC1 (configuration not stated)	none (no result: PHOSPHO1 inh, PfG6PD inh, ALR H2O2 inh, M18AAP inhibitor)
Cc1ccc(NC(=O)c2cnn(-c3ccccc3)c2C)cc1	none
O=C(NC1CCS(=O)(=O)C1)c1ccc2c(c1)OCO2 (configuration not stated)	none (no result: PHOSPHO1 inh, M18AAP inhibitor)
O=C(CC1C(=O)Nc2ccccc2N1CC(=O)N1CCCC1)Nc1ccc(Br)cc1 (configuration not stated)	ALR H2O2 inh 97.7 (no result: PHOSPHO1 inh, M18AAP inhibitor)
Cc1ccc(S(=O)(=O)C(C#N)c2nc3ccccc3nc2N2CC(C)OC(C)C2)cc1C (configuration not stated)	PHOSPHO1 inh 78
CCN(C(=O)Cn1cc(C(=O)C(=O)N2CCOCC2)c2ccccc21)c1ccccc1	PHOSPHO1 inh 72.8
COC1=C/C(=C/c2c(O)c(C#N)c3ccccn23)C=CC1=O	ALR H2O2 inh 91.2
Cc1ccc(-c2cnc(C(O)c3ccc(Cl)cc3C)[nH]2)cc1 (configuration not stated)	none (no result: PHOSPHO1 inh, PfG6PD inh, ALR H2O2 inh, M18AAP inhibitor)
FC(F)(F)c1ccc2c(c1)NCC1CCCN21 (configuration not stated)	ALR H2O2 inh 98
CCN(CCCNC(=O)CN(C)S(=O)(=O)c1ccc2c(c1)CCC(=O)N2)c1cccc(C)c1	ALR H2O2 inh 96
Cc1nnc(NC(=O)CSc2nnc(CNC(=O)c3ccc(F)cc3)o2)s1	none
COc1cccc(NC(=S)NNC(=O)c2c([N+](=O)[O-])c(C)nn2C)c1	PHOSPHO1 inh 82 (no result: ALR H2O2 inh)
C=CCSc1ncnc2c1oc1nc3c(cc12)COC(C)(C)C3	none
CC(Oc1ccc(F)cc1)C(=O)Nc1nc(-c2ccccn2)cs1 (configuration not stated)	Cardio protect 66.8 (no result: PHOSPHO1 inh, M18AAP inhibitor)
COc1ccccc1Nc1c([N+](=O)[O-])cc(C)cc1[N+](=O)[O-]	none
CC1(C)CC(=O)C2=C(C1)N(Cc1ccco1)C(=O)C2(NC(=O)C1CCCCC1)C(F)(F)F (configuration not stated)	none
Cc1ccc(S(=O)(=O)NCC(NCc2ccc(F)cc2)c2ccccc2)cc1 (configuration not stated)	none (no result: PHOSPHO1 inh, ALR H2O2 inh, M18AAP inhibitor)
O=C1CC(N2CCN(S(=O)(=O)c3ccccc3F)CC2)C(=O)N1c1ccc(F)cc1F (configuration not stated)	none (no result: PHOSPHO1 inh, M18AAP inhibitor)
C[C@@H]1CN([C@@H](C)CO)C(=O)c2cc(NC(=O)Nc3ccccc3)ccc2O[C@H]1CN(C)C(=O)Nc1cccc2ccccc12	Cardio protect 90 (no result: PHOSPHO1 inh, M18AAP inhibitor)
CN(C(=O)COC(=O)C1=COCCO1)c1c(N)n(Cc2ccccc2)c(=O)[nH]c1=O	none (no result: PHOSPHO1 inh, M18AAP inhibitor)
COc1cccc(-n2c(C)cc(/C=C3/C(=N)N4C(=NC3=O)SN=C4S(C)(=O)=O)c2C)c1	ALR H2O2 inh 97
O=C(CSc1nc2ccccc2n1CCc1ccccc1)NC1CCS(=O)(=O)C1 (configuration not stated)	PHOSPHO1 inh 97
CCCc1nc(SC2CCCC2)c2c(=O)n(C)c(=O)n(C)c2n1	ALR H2O2 inh 98 (no result: M18AAP inhibitor)
O=C1NC(Cc2ccc(O)cc2)c2nc3ccccc3c(=O)n2-c2ncccc21 (configuration not stated)	none (no result: PHOSPHO1 inh, ALR H2O2 inh, M18AAP inhibitor)

Assay outcomes as filed in PubChem BioAssay.
